The list shows a part of the results. The true hit rate is not given.
B1: VH:VL chains; a variant is named by its letters at X, in order (parent)
chain 1: QVQLVQSGAEVKKPGASVKVSCKASGYTFTDYXMHWVRQAPGQGLEWMGXVNPNXXXTTYNQKFEGRVTMTTDTSTSTAYMELRSLRSDDTAVYYCARXNXLDXWGQGTTVTVSS
chain 2: DIQMTQSPSSLSASVGDRVTITCSVSSSVSSIYLHWYQQKPGKAPKLLIYSTSNLASGVPSRFSGSGSGTDFTLTISSLQPEDFATYYCQVYSGYPLTFGGGTKVEIK

Variants of: B1
Assay: yeast display scFab, FACS + sequencing
Settings: with MET
Method in brief: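 Antigen binding was called positive for sequences present in both antigen-positive samples and negative for those present only in the input. These calls came from deep sequencing, in two replicates, of round-3 sorted and input populations from a heavy-chain CDR mutant scFab yeast surface library. The library was first enriched twice magnetically on HGFR-Fc-coated Protein A beads and then by FACS, gating the top 50% antigen-positive cells after 3 h labelling at room temperature with 1 nM HGFR-Fc plus anti-Myc in PBSB with 1% milk.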

Variant	antigen binding call
ATGRADWA	no binding
VTETGDSV	no binding
YTGEDDVY	no binding
YRGKAAGD	binds
YAGKSAGD	no binding
YTGTSAGD	no binding
YRGKASGD	binds
YRRRGSWA	binds
FRRRGAWA	binds
YRRRGYWA	binds
YRRRGAWA	binds
FRRKDDWA	no binding
ATGEDDVY	no binding
DEGGTDGY	no binding
FARKGDGV	no binding
SARRGDWA	no binding
YRRRGVWA	binds
YRREGDWA	no binding
YRRRGDWA	binds
DATGGDGV	no binding
FAGRGALD	no binding
FARGGDAV	no binding
FRRGGSAF	binds

Variant	antigen binding call
FRRRGAAD	binds
FRRRGALD	binds
FRRRGAVD	binds
FARKSYGA	no binding
AETKGDGV	no binding
YGTATFLV	no binding
VRTKDFSY	no binding
FGATSFSV	no binding
FAGGDYGS	no binding
DTAGDAVV	no binding
FRRGGSAD	binds
DARGGSAD	no binding
FRRRGSAD	binds
YRRRGSAD	binds
FARGGSAD	no binding
YRAGDSVD	binds
DRAGDSVD	no binding
YRRKGSVD	binds
YRAKGSVD	binds
FKGKGAVA	no binding
YKTGNDVA	no binding
YTTGGAVA	no binding
YKTRSAVA	binds

Variant	antigen binding call
SKGKGAVA	no binding
YAGTGAVA	no binding
YKGKGSVV	binds
FKGRGAVD	binds
YKGKGAVA	binds
VKGAGSVV	no binding
DTKAASWA	no binding
FKGEGDVA	no binding
YKGKGSVA	binds
FKAGGAVA	binds
AATGSAWA	no binding
DRGEGAGD chain 1 G42D	binds
DRGRDAGD	no binding
DAGGGAGD	no binding
DAARGAGD	no binding
VRGGSDVD	no binding
FRGGSAVD	binds
DRGGSAGD	binds
DRTTNAGD	no binding
DRAGGAGD	binds
DAGEAAGD	no binding
DKGGAAGD	no binding
FAGRDVGV	no binding

Variant	antigen binding call
SGKGGSAY	no binding
FRGADFGD	no binding
FRKGSAVD	binds
FTGGAAGD	no binding
FRGGSAGD	binds
DAGGADAY	no binding
FTGGASGV chain 1 V111I	no binding
YKAGDVSV	no binding
VEGTSASV	no binding
YGGGGASV	binds
VKGRGASV	binds
YGGGGDVV	no binding
YKGRGASV	binds
VKGRAFSV	no binding
YEGGGFSV	no binding
YKAKGASV	binds
SEEGTDWY	no binding
DAGGAAAD	no binding
YEGTGAGA	no binding
YKGRSASV	binds
YKGRGASA	binds
VKGRSFLV	no binding
FKRRSVGA	no binding

Variant	antigen binding call
YAGRGASA	no binding
VKGRSDWV	no binding
YKRRSASA	binds
YKGRGASD	binds
YAGRGDSA	no binding
VERGTYGV	no binding
AKTKSDWV	no binding
VTTRDDSD	no binding
VAGTGDWY	no binding
DTEGDAGD	no binding
VTGESDWY	no binding
FRGEGALV	binds
FRGKGFGV	no binding
FRGEGFSV	no binding
FRGGGSGV	binds
FRGGGFVV	no binding
VTGEGALV	no binding
FRGKGSGV	binds
FRKGGSGV	binds
ARGEGSGV	no binding
FRGEGSGV	binds
FRGGGVGV	binds
FKGGNVGV	no binding

Variant	antigen binding call
FRGGSSGV	binds
FAGEGAGV	no binding
VRGGGVGV	no binding
STEGGSVY	no binding
SKTKSDWA	no binding
SGEGGAVA	no binding
DEAGGDGY	no binding
YRRGSSLY	binds
YRKESAVY	binds
YRRGSALY	binds
YRRGDSLY	binds
FARKSDSS	no binding
DKKKDVVF	no binding
FKTAGSAV chain 1 R67H	no binding
YRRGSAVY	binds
YRRGSYVY	no binding
ATGGAALD	no binding
YRKGGSAA	binds
YRKGSSAA	binds
VAEEDAGY	no binding
